The campaign covered roughly 410,000 compounds. About 5,100 (1.2%) were called active. Where a call stands in place of a potency, no number is given. Roughly 8% stayed inconclusive and do not appear here. Calls follow the shape of the full dose curve; tested in HEK293T cells. This excerpt belongs to a sample that is enriched for actives.
Potency is read from the fitted curve at half-maximal effect.

The assay is described as follows: High Throughput Screening for Foot and Mouth Disease Virus Antivirals. Also: read-out not given here; nearly all actives have a fitted effect of over 45% in size. The following applies: FMDV antiviral cell-based qHTS; series mostly up to 57.9 µM. On the technique in general: qHTS replaces the single test concentration by a dilution series.
Regarding `Cc1ccc(C(=O)Nc2nc(-c3ccccc3)ns2)cc1`, the Potency result was “inactive”.

Turning to `CC(=O)c1ccc(NC(=O)c2ccc3c(Cl)c4c(nc3c2)CCCC4)cc1`, the Potency was 22.4 µM (active).

Take `CC(C)C1=CC2=CC[C@@H]3[C@](C)(CO)CCC[C@]3(C)C2CC1` (stereo partly specified): the Potency result is “inactive”.

On to `COc1ccc(CCNC(=O)C2CCCN2C(=O)Nc2ccccc2)cc1OC` (stereo unspecified), for which the Potency result is “inactive”.

As to `COc1ccc(C2Sc3ccccc3NC3=C2C(=O)c2ccccc23)c(OC)c1OC` (stereo unspecified), the Potency result was “inactive”.

Take `CC(C)(C)n1ncc2c(=O)n(Cc3ccc(Cl)cc3)cnc21`: the Potency is 25.1 µM (active).

In the case of `CC(=O)Nc1ccc(S(=O)(=O)N2CCN(CCCOc3cc(C)ccc3C)CC2)cc1`, the Potency was 31.6 µM (active).

For the compound `CCNCCCNCCCNCCCNCC`, the Potency entry was “inactive”.

As to `O=C(NCc1ccccc1)C(=O)NCC(c1ccco1)S(=O)(=O)c1ccc(Cl)cc1` (stereo unspecified), the Potency is 31.6 µM (active).

Consider `COc1ccccc1Cc1nc2ccccc2nc1SCC(=O)N1CCCc2ccccc21`, for which the Potency result was “inactive”.

With `COc1ccc(CCNc2ncnc3nc[nH]c23)cc1OC`, the Potency was 25.1 µM (active).

Turning to `O=C(c1cc(C(F)(F)F)cc(C(F)(F)F)c1)N1CCC2(CCCN(c3ccccn3)C2)CC1`, the Potency entry is “inactive”.

Take `Cc1nc2ccn(Cc3cccs3)c(=O)c2cc1C(=O)NCc1ccc(Cl)cc1`: the Potency result was “inactive”.

For `Cc1cccc(NC(=O)N2CCC(CN3CCc4ccccc4C3)CC2)c1C`, the Potency entry is “inactive”.

For the compound `COC(=O)c1ccccc1C(=O)NCc1nc(N2CCCC2)c2cccc(C)c2n1`, the Potency result was “inactive”.

Regarding `CCOc1ccc(OCC)c(Nc2nc3ccccc3n3nnnc23)c1`, the Potency result is “inactive”.

Regarding `COc1ccc(CNC(=O)/C(C#N)=C/c2cccc(OC)c2OC)cc1`, the Potency is 22.4 µM (active).

Turning to `CCn1c(C)c(C)c2cc(C(=O)N3CCN(c4cccc(C)c4C)CC3)ccc21`, the Potency entry is “inactive”.

With `CCOc1ccc(-c2ccc(SCC(=O)N3CCOCC3)nn2)cc1`, the Potency entry was “inactive”.

`CC1Cc2cc(S(=O)(=O)CCC(=O)NCc3ccc(Cl)cc3)ccc2N1C(=O)C1CC1` (stereo unspecified): the Potency entry was “inactive”.

For `O=C(CSc1nc2ccc(Nc3nc(N4CCOCC4)nc(N4CCOCC4)n3)cc2s1)NCc1ccco1`, the Potency result was “inactive”.

As for `CCCCNC(=O)CN1C(=O)NC(Cc2ccccc2)(Cc2ccccc2)C1=O`, the Potency entry is “inactive”.

With `Cc1ccc(NC(=O)COc2coc(CN3CCc4ccccc4C3)cc2=O)cc1Cl`, the Potency entry was “inactive”.

Take `O=C(NCc1ccc(Cl)cc1)c1ccc2c(c1)nnn2C1CCCC1`: the Potency entry is “inactive”.

As to `NC1=CC(=O)C(=O)c2cccnc21`, the Potency was 39.8 µM (active).

Consider `CCOc1ccc(NS(=O)(=O)c2ccc(C(=O)NCC3CCCO3)cc2)cc1` (stereo unspecified), for which the Potency entry is “inactive”.

The record behind these values is PubChem BioAssay AID1159524 (National Center for Advancing Translational Sciences (NCATS), 2015).
